# According to PubChem BioAssay (EPA / NIEHS):
# Results filed as inconclusive are left out. Calls of active or inactive are those of the source. How the source made its calls: active means hit-call score of the fitted dose curve at least 0.9, where 1 is the maximum; inconclusive means response in the unintended direction; inactive means score below 0.9.
# Tests used:
# [1] = biological target: human Peroxisome Proliferator-activated Receptor alpha (PPARa), PPARA (gene 5465) (UniProt Q07869); experiment: NVS_NR_hPPARa: NovaScreen (NVS) Nuclear Receptor Binding Assay for human Peroxisome Proliferator-activated Receptor alpha (PPARa) (AID 2283359);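 further: activity means loss of TR-FRET signal versus DMSO baseline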
# Summary of the method: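 One-hour incubation, cell-free extracted protein, TR-FRET binding readout; signal loss vs DMSO scored. Screen: 25 uM duplicates, confirmatory dose series for actives.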
# [2] = biological target: Retinoic acid receptor alpha (Homo sapiens) (UniProt P10276); experiment: NVS_NR_hRARa_Agonist: NovaScreen (NVS) Nuclear Receptor Binding Assay for human Retinoic Acid Alpha Receptor Agonism (RAR) (AID 2283361)
# Summary of the method: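 Compounds screened at 25 uM, duplicate, then in concentration series if active. Detection: TR-FRET gain of signal versus DMSO after 2 h with cell-free extracted RARα.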
# [3] = biological target: rat Androgen Receptor (AR), Ar (gene 24208) (UniProt P15207); experiment: NVS_NR_rAR: NovaScreen (NVS) Nuclear Receptor Binding Assay for rat Androgen Receptor (AR) (AID 2283366)
# Summary of the method: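 Actives from a duplicate single-concentration (25 uM) primary run went on to concentration series. Displacement of radioligand was counted by filtration and scintillation, 18 h post-dose, using prostate extracts from testosterone-pretreated rats, with DMSO as baseline.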
# [4] = biological target: Glucocorticoid receptor (Homo sapiens) (UniProt P04150); experiment: NVS_NR_hGR: NovaScreen (NVS) Nuclear Receptor Binding Assay for human Glucocorticoid Receptor (GR) (AID 2283363);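 further: activity is loss of specific radioligand binding signal relative to DMSO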
# Summary of the method: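 Single-readout cell-free binding: radioligand plus extracted receptor, 16-hour dosing, filter radiodetection; 25 uM duplicate primary, concentration series secondary.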
# [5] = biological target: Nuclear receptor subfamily 1 group I member 2 (Homo sapiens) (UniProt O75469); experiment: NVS_NR_hPXR: NovaScreen (NVS) Nuclear Receptor Binding Assay for human Pregnane X Receptor (PXR) (AID 2283365);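 further: a drop in FRET signal versus DMSO baseline means the compound binds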
# Summary of the method: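 TR-FRET signal read at 2 h in a cell-free human PXR binding format. DMSO served as negative control and baseline; activity scored as signal loss. Single-concentration duplicate screen (25 uM), then concentration-response follow-up.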
# [6] = biological target: human Adenosine Transporter (Adot), SLC29A1 (gene 2030) (UniProt Q99808); experiment: NVS_TR_hAdoT: NovaScreen (NVS) Transporter Assay for human Adenosine Transporter (Adot) (AID 2283368)
# Summary of the method: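 Binding displacement on U937 extracted protein, read 1 h post-dose by filtration and scintillation counting. Primary duplicate test at 25 uM, then singleton concentration series with 50 uM top; DMSO baseline.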
# Sequence of rat Androgen Receptor (AR), Ar (gene 24208) (P15207 whole entry, looked up): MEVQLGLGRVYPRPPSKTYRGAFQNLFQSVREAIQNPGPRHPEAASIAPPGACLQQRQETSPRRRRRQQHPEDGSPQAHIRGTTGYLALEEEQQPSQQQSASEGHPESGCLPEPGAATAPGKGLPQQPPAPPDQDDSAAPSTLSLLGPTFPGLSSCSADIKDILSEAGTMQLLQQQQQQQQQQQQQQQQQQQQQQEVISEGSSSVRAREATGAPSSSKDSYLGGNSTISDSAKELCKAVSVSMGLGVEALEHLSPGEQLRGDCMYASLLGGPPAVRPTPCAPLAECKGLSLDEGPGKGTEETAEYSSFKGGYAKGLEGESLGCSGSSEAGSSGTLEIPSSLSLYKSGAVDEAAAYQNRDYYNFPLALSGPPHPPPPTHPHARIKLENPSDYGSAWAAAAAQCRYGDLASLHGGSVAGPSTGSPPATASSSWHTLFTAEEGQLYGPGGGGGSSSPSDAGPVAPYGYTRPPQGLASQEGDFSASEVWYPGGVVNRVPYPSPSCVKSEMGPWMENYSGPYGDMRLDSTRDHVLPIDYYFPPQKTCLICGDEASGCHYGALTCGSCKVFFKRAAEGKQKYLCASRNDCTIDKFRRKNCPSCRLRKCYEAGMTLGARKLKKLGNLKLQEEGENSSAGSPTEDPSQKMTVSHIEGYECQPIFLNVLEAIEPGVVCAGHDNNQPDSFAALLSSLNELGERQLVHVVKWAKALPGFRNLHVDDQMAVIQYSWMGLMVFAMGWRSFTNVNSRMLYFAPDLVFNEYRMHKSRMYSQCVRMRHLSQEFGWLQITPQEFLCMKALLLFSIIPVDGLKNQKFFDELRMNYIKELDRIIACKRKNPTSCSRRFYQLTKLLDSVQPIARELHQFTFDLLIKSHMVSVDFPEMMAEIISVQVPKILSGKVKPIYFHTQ
# Sequence of Glucocorticoid receptor (Homo sapiens) (P04150 whole entry, looked up): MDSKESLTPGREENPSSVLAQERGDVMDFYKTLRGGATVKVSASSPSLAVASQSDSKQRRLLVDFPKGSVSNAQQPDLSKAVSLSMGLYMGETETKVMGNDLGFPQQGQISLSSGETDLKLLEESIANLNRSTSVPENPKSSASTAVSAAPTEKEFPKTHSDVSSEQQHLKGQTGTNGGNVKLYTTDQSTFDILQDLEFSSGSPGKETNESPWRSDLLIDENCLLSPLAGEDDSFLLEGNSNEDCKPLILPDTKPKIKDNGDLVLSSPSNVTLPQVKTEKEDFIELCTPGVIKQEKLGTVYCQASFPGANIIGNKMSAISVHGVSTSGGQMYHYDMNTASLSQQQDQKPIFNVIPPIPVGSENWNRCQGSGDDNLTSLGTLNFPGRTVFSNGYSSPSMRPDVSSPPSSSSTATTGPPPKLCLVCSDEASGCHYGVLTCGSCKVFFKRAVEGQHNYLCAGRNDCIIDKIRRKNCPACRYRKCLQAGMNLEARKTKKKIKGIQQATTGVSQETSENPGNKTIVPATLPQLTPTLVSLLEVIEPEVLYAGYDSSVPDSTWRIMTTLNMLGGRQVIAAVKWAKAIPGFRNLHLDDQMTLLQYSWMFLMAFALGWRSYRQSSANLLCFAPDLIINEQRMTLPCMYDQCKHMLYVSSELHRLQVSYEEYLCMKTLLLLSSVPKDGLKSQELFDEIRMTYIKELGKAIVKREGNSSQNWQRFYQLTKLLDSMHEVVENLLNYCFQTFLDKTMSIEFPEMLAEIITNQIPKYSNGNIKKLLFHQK
# Sequence of Retinoic acid receptor alpha (Homo sapiens) (P10276 whole entry, looked up): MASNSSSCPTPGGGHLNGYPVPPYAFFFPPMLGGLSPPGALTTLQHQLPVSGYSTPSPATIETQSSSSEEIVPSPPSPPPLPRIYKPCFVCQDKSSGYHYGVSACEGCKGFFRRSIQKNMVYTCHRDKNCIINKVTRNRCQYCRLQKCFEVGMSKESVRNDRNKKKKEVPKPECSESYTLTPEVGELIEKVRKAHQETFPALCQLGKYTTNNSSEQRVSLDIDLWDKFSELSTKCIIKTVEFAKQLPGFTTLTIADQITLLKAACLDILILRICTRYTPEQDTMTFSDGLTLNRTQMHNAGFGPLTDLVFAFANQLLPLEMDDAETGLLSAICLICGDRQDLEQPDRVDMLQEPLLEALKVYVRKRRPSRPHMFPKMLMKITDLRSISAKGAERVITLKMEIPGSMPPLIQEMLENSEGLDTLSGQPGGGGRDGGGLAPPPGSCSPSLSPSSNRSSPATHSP
# Sequence of human Adenosine Transporter (Adot), SLC29A1 (gene 2030) (Q99808 whole entry, looked up): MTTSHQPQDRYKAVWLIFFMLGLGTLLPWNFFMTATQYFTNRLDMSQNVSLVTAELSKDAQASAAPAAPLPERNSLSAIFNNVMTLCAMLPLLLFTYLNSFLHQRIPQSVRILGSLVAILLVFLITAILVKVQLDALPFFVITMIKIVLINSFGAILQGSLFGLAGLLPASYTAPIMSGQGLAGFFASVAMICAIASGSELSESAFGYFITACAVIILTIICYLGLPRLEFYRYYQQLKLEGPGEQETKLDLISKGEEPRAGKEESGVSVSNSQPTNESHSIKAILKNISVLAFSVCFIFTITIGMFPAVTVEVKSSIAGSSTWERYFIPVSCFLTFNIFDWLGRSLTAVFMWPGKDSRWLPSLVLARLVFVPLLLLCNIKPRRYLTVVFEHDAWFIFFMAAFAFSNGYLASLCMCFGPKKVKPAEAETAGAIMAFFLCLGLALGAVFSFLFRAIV
# Sequence of human Peroxisome Proliferator-activated Receptor alpha (PPARa), PPARA (gene 5465) (Q07869 whole entry, looked up): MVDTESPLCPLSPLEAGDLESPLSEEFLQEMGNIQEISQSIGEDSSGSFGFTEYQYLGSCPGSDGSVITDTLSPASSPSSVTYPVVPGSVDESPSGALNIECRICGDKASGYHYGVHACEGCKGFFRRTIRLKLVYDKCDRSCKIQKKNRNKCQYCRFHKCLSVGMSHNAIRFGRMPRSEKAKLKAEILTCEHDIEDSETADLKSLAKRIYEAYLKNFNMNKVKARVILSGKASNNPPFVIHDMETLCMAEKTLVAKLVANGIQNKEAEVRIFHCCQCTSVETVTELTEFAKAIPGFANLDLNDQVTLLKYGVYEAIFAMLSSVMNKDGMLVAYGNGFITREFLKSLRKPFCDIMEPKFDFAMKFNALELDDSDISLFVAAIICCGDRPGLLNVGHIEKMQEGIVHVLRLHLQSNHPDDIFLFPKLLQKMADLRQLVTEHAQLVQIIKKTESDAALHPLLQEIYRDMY
# Sequence of Nuclear receptor subfamily 1 group I member 2 (Homo sapiens) (O75469 whole entry, looked up): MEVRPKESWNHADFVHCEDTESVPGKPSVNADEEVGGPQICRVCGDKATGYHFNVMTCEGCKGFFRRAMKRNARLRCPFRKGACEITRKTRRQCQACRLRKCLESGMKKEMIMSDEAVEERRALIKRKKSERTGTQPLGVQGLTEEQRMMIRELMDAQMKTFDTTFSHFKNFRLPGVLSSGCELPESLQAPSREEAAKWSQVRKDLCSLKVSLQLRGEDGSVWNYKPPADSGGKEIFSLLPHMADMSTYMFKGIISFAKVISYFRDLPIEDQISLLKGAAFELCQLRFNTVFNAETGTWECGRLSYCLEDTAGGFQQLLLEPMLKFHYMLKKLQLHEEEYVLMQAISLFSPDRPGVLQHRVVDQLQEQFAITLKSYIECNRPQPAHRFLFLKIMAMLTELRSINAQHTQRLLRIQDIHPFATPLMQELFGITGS
smiles,measurement,setting,value
CCOC(=O)C(C)OC(=O)c1cc(Oc2ccc(C(F)(F)F)cc2Cl)ccc1[N+](=O)[O-] (stereo not drawn),outcome,[1],inactive
CC(C)N1C(=O)c2ccccc2NS1(=O)=O,AC50,[2],6.37 µM (active)
CCCCOCN(C(=O)CCl)c1c(CC)cccc1CC,outcome,[3],inactive
CCCCC(O)(Cn1cncn1)c1ccc(Cl)cc1Cl (stereo not drawn),outcome,[3],inactive
N#Cc1c[nH]cc1-c1cccc2c1OC(F)(F)O2,AC50,[4],1.57 µM (active)
CCNP(=S)(OC)O/C(C)=C/C(=O)OC(C)C (stereo not drawn),outcome,[5],inactive
COP(=S)(OC)SCn1nnc2ccccc2c1=O,outcome,[3],inactive
Nc1c(Cl)c(Cl)nc(C(=O)O)c1Cl,outcome,[6],inactive
